Experimental data as given in the antibiotic and cytotoxicity screens of Wong et al. (2023).
The campaign covered roughly 39,000 compounds. About 3,300 (8.5%) were called active. What follows is part of a selection rich in actives, with near analogues and random picks from the rest.

test system: HepG2; experiment: cytotoxicity call (relative viability < 0.9); details: 10 µM

Compound	cytotoxicity call
CC=NN(C)C=O	inactive
COc1ccc(NC(=O)Nc2ccc3c(c2)[C@H]2C[C@H](CC(=O)N4CCN(C)CC4)O[C@H](CO)[C@H]2O3)cc1	inactive
C[C@@H]1CN([C@H](C)CO)C(=O)c2cc(NC(=O)Nc3cccc4ccccc34)ccc2O[C@H]1CN(C)CC1CCCCC1	active
C[C@@H]1CN([C@@H](C)CO)C(=O)c2cc(NC(=O)Nc3ccc(F)cc3)ccc2O[C@@H](C)CCCCO[C@@H]1CN(C)Cc1ccc2c(c1)OCO2	active
CC(C)(C)c1cc(C(=O)NN)no1	inactive
Cc1noc(C)c1NC(=O)N(C)C[C@@H]1Oc2c(NS(=O)(=O)c3cn(C)cn3)cccc2C(=O)N([C@H](C)CO)C[C@@H]1C	inactive
O=C(C[C@H]1CC[C@@H]2[C@H](COC[C@@H](O)CN2S(=O)(=O)c2ccccc2)O1)NCCN1CCCCC1	inactive
Cc1noc(C)c1NC(=O)N[C@@H]1C=C[C@H](CC(=O)NCCCN(C)C)O[C@@H]1CO	inactive
Oc1ccc2ccccc2c1 [beta-NAPHTHOL ]	active
C[C@H]1CCCCO[C@H](CN(C)Cc2ccccc2)[C@@H](C)CN([C@@H](C)CO)C(=O)c2cc(NS(=O)(=O)c3ccc(Cl)cc3)ccc2O1	inactive
C[C@H](O)C#Cc1ccc2c(c1)O[C@H](CN(C)C(=O)c1ccccc1)[C@H](C)CN([C@@H](C)CO)S2(=O)=O	inactive
CN1CCN(C(=O)C[C@@H]2CC[C@H]3[C@@H](COC[C@@H](O)CN3S(=O)(=O)c3cccc(Cl)c3)O2)CC1	inactive
Cc1noc(C)c1S(=O)(=O)Nc1ccc2c(c1)C(=O)N([C@H](C)CO)C[C@@H](C)[C@H](CN(C)Cc1ccccc1)OCCCC[C@H](C)O2	inactive
C[C@@H]1CCCCO[C@H](CN(C)Cc2ccc3c(c2)OCO3)[C@@H](C)CN([C@@H](C)CO)C(=O)c2cc(NC(=O)CCC(F)(F)F)ccc2O1	inactive
C[C@@H]1CCCCO[C@@H](CN(C)CC2CC2)[C@H](C)CN([C@H](C)CO)C(=O)c2cc(NC(=O)CCC(F)(F)F)ccc2O1	inactive
Cc1noc(C)c1NC(=O)N(C)C[C@@H]1Oc2c(NC(=O)C3CCOCC3)cccc2C(=O)N([C@H](C)CO)C[C@H]1C	inactive
C[C@@H]1CN([C@@H](C)CO)C(=O)c2cc(NC(=O)Cc3ccccc3)ccc2O[C@@H](C)CCCCO[C@@H]1CN(C)CC1CCCCC1	inactive
Cl.Clc1ccc2c(c1)CCc1cccnc1C2=C1CCNCC1	active
O=C(C[C@H]1CC[C@@H]2[C@H](COC[C@@H](O)CN2S(=O)(=O)c2ccccc2F)O1)NCc1ccccc1Cl	inactive
C[C@H](CO)N1C[C@H](C)[C@@H](CN(C)C(=O)NC2CCCCC2)OCCCC[C@H](C)Oc2ccc(NC(=O)CCC(F)(F)F)cc2C1=O	inactive
C[C@H](CO)N1C[C@H](C)[C@H](CN(C)Cc2ccc(-c3ccccc3)cc2)Oc2ccc(NC(=O)C3CC3)cc2C1=O	inactive
O=C(C[C@@H]1C[C@@H]2c3cc(NC(=O)c4ccc5c(c4)OCO5)ccc3O[C@@H]2[C@H](CO)O1)NCCN1CCCCC1	inactive
C[C@H](CO)N1C[C@H](C)[C@H](CN(C)Cc2ccc(Cl)c(Cl)c2)OCCCC[C@H](C)Oc2ccc(NC(=O)C3CCCCC3)cc2C1=O	inactive

Compound	cytotoxicity call
C[C@@H]1CN([C@H](C)CO)C(=O)Cc2cc(NS(=O)(=O)c3ccccc3)ccc2O[C@@H]1CN(C)S(C)(=O)=O	inactive
COc1ccc(C#Cc2ccc3c(c2)[C@]2(C(=O)N3)[C@H](c3ccccc3OCCO)N3[C@H](c4ccccc4)[C@H](c4ccccc4)OC(=O)[C@H]3[C@@H]2C(=O)NC[C@H](O)c2ccccc2)cc1	active
C[C@@H]1CN([C@H](C)CO)C(=O)c2cccc(NS(=O)(=O)c3cn(C)cn3)c2O[C@@H]1CN(C)C(=O)Nc1ccc2c(c1)OCO2	inactive
C[C@@H]1CCCCO[C@@H](CN(C)C(=O)Nc2cccc3ccccc23)[C@@H](C)CN([C@@H](C)CO)C(=O)c2cc(N(C)C)ccc2O1	inactive
C[C@H]1CN([C@@H](C)CO)C(=O)c2cccc(NC(=O)c3ccncc3)c2O[C@@H]1CN(C)Cc1ccc(-c2ccccc2)cc1	inactive
Cc1noc(C)c1NC(=O)Nc1ccc2c(c1)CC(=O)N([C@H](C)CO)C[C@@H](C)[C@@H](CN(C)C(=O)NC(C)C)O2	inactive
C[C@H](CO)N1C[C@H](C)[C@H](CN(C)C(=O)Nc2ccccc2)OCCCC[C@H](C)Oc2ccc(NC(=O)Nc3ccc(C(F)(F)F)cc3)cc2C1=O	inactive
Oc1ccc2ccccc2c1	inactive
O=C(C[C@H]1C=C[C@@H](NC(=O)c2cccnc2)[C@@H](CO)O1)NCCN1CCCCC1	inactive
Cc1ccc(S(=O)(=O)N(C)C[C@H]2Oc3ccc(NC(=O)CCN4CCOCC4)cc3CC(=O)N([C@@H](C)CO)C[C@@H]2C)cc1	inactive
O=C(CN1CCOCC1)NCC[C@H]1CC[C@H](NC(=O)Nc2ccccc2)[C@@H](CO)O1	inactive
NC(=O)C1CCN(C(=O)c2ccc(NC3=N[C@H]4CS(=O)(=O)C[C@@H]4S3)cc2)CC1	inactive
C[C@H](CO)N1C[C@H](C)[C@H](CN(C)S(=O)(=O)c2cccs2)Oc2ncc(C#Cc3cccc(F)c3)cc2C1=O	inactive
COc1ccc(S(=O)(=O)N(C)C[C@@H]2Oc3ccc(NS(=O)(=O)c4ccc(F)cc4)cc3CC(=O)N([C@@H](C)CO)C[C@@H]2C)cc1	inactive
C[C@@H]1CN([C@@H](C)CO)C(=O)Cc2cc(NC(=O)Nc3ccc(C(F)(F)F)cc3)ccc2O[C@@H]1CN(C)C(=O)Nc1ccc(F)cc1	active
COc1ccc2c3c(n(c2c1)C)[C@H](CO)N(C[C@]13CN(CC2CCOCC2)C1)C(=O)Cc1ccccn1	inactive
CC(=O)Nc1ccc(CC(=O)O)cc1	inactive
Cc1noc(C)c1S(=O)(=O)Nc1ccc2c(c1)CC(=O)N([C@H](C)CO)C[C@@H](C)[C@@H](CN(C)Cc1ccc(Oc3ccccc3)cc1)O2	inactive
C[C@H](CO)N1C[C@H](C)[C@@H](CN(C)Cc2ccc(C(F)(F)F)cc2)Oc2c(NC(=O)Nc3ccccc3)cccc2C1=O	inactive
CNC[C@@H]1CC[C@@H](N)[C@@H](O[C@H]2[C@H](O)[C@@H](O[C@H]3OC[C@](C)(O)[C@H](NC)[C@H]3O)[C@H](N)C[C@@H]2N)O1	inactive
COc1ccccc1C(=O)Nc1ccc2c(c1)C(=O)N(C)[C@@H]1CC[C@@H](CC(=O)NCc3ccc(Cl)c(Cl)c3)O[C@@H]1CO2	active
C[C@H]1CCCCO[C@H](CN(C)S(=O)(=O)c2ccccc2)[C@@H](C)CN([C@@H](C)CO)C(=O)c2cc(NC(=O)Nc3ccccc3)ccc2O1	inactive
C[C@@H]1CCCCO[C@@H](CN(C)S(C)(=O)=O)[C@H](C)CN([C@@H](C)CO)C(=O)c2cc(NS(=O)(=O)c3ccc(F)cc3)ccc2O1	inactive

Compound	cytotoxicity call
Cc1noc(C)c1S(=O)(=O)Nc1ccc2c(c1)C(=O)N([C@@H](C)CO)C[C@H](C)[C@@H](CN(C)C(=O)NC1CCCCC1)O2	inactive
COc1ccc(/C=C/CN(C/C=C/c2ccc(OC)cc2)CCCCNS(=O)(=O)c2cccc3cnccc23)cc1	active
CN(C)CCOC(c1ccc(Cl)cc1)c1ccccn1.O=C(O)C=CC(=O)O (centres undefined)	inactive
CC(C)[Si](C#CCCc1ccccc1)(O[C@H](c1ccccc1)c1cn(Cc2ccccc2)nn1)C(C)C	inactive
CC(C)CC#Cc1ccc2c(c1)O[C@@H](CN(C)C(=O)c1cccnc1)[C@@H](C)CN([C@H](C)CO)S2(=O)=O	inactive
C[C@H]1CN([C@@H](C)CO)C(=O)Cc2cc(NC(=O)CCC(F)(F)F)ccc2O[C@@H]1CN(C)Cc1ccc(C(F)(F)F)cc1	inactive
C[N+](C)(C)C[C@H](O)CC(=O)O	inactive
O=C(C[C@H]1CC=CCC[C@H](Cc2ccc(F)cc2)C(=O)OC[C@H](Cc2ccccc2)NC1=O)NCCO	inactive
CN1C(=O)c2cc(NC(=O)Nc3ccccc3F)ccc2OC[C@H]2O[C@H](CC(=O)NCc3ccc(-c4ccccc4)cc3)CC[C@H]21	inactive
NC(=O)NN=Cc1ccc([N+](=O)[O-])o1	active
COc1cc(C(=O)OCCN2CCCN(CCOC(=O)c3cc(OC)c(OC)c(OC)c3)CC2)cc(OC)c1OC	inactive
NCc1ccc(S(=O)(=O)O)cc1	inactive
C[C@@H]1CN([C@@H](C)CO)C(=O)c2c(c3ccccc3n2C)-c2ccccc2CO[C@H]1CN(C)Cc1cccc(C(F)(F)F)c1	inactive
COCC(=O)Nc1ccc2c(c1)C(=O)N(C)[C@@H]1CC[C@@H](CC(=O)NCc3ccc(OC)cc3)O[C@H]1CO2	inactive
C[C@@H]1CN([C@H](C)CO)C(=O)CCCn2cc(nn2)CO[C@@H]1CN(C)S(=O)(=O)c1ccc2c(c1)OCCCO2	inactive
C[C@@H]1CN([C@@H](C)CO)C(=O)c2cc(N(C)C)ccc2O[C@@H](C)CCCCO[C@@H]1CN(C)Cc1ccc(C(F)(F)F)cc1	inactive
CCCC(=O)Nc1ccc2c(c1)OC[C@@H](C)N(S(=O)(=O)c1cn(C)cn1)C[C@@H](C)[C@H](OC)CN(C)C2=O	inactive
Cc1ccc(S(=O)(=O)Nc2ccc3c(c2)C(=O)N([C@@H](C)CO)C[C@H](C)[C@@H](CN(C)Cc2ccc(C(F)(F)F)cc2)OCCCC[C@H](C)O3)cc1	active
CN1CCN(C(=O)C[C@@H]2C[C@H]3c4cc(NC(=O)c5ccc6c(c5)OCO6)ccc4O[C@H]3[C@H](CO)O2)CC1	inactive
C[C@@H]1CN([C@H](C)CO)C(=O)c2cc(NC(=O)Nc3cccc4ccccc34)ccc2O[C@H]1CN(C)C(=O)Nc1ccccc1	inactive
C[C@H]1CN([C@@H](C)CO)C(=O)c2cccc(NC(=O)c3ccncc3)c2O[C@@H]1CN(C)Cc1ccc2c(c1)OCO2	inactive
